Compound activity deposited in PubChem BioAssay by several laboratories.
This is a sample that favours compounds with a hit; in the whole collection about 4% have one here.
FAS-TE inh = blocks the thioesterase domain of human fatty acid synthase | P49327 | recombinant FAS-TE, OMFH fluorogenic substrate, fluorescence endpoint | inhibition, % at 15 µM | hit rate 0.67% among 360,000 | AID 602261;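 active = compounds whose normalised, plate-corrected inhibition of enzyme fluorescence in the single-dose primary screen is 50% or more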
ADAM10 inh = inhibitors of human ADAM10 | O14672 | recombinant ADAM10, EDANS/DABCYL FRET peptide cleavage, 3 h | inhibition, % at 7 µM | hit rate 0.62% among 370,000;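 active = inhibition above a per-campaign cutoff equal to the mean of compounds falling between control-based bounds plus 3 SD, cut at about 20% in these data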
ADAM17 inh = inhibitors of human ADAM17. P78536. recombinant ADAM17, EDANS/DABCYL FRET peptide cleavage. inhibition, % at 6.95 µM. hit rate 0.83% among 370,000. AID 720648;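 active = inhibition above the mean of compounds lying between control limits plus 3 SD, set per campaign, cut at about 8.5% in these data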
Target sequence (P78536 215-824 limits assumed): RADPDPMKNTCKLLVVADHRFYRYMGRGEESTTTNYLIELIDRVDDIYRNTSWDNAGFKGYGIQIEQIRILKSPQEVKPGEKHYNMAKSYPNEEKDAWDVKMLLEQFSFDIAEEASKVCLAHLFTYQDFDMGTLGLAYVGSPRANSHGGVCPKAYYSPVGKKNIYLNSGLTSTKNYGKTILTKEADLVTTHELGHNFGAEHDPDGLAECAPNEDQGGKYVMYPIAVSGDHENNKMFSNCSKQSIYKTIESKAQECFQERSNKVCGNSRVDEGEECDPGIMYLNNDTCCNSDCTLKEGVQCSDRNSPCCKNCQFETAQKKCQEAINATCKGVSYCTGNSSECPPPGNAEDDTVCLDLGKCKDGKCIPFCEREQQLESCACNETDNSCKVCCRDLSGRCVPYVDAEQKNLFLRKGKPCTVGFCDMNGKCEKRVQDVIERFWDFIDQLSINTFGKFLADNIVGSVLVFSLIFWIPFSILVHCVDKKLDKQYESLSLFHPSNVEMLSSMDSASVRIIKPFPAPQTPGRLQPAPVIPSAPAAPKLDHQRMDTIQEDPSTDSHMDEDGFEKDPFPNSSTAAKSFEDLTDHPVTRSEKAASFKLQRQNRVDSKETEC
NR3A LBD binder = modulates the human NR3A ligand-binding domain. NR3A LBD differential scanning fluorimetry, Tm shift; 0% = protein alone, 100% = glycine-bound protein. Tm shift relative to glycine control, % at 25 µM. hit rate 2.5% among 340,000. AID 1259313;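 active = melting temperature shift of at least 10% of the positive control shift, at one fixed dose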
aDG glyco act = increases alpha dystroglycan glycosylation; Pro5-aDG cells, alpha-DG glycosylation AlphaScreen (IIH6); 0% Pro5, 100% B10-LARGE cell signal; hit rate 0.22% among 360,000; activation, % at 10 µM;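 active = activation of at least 8% versus controls, or a plate z-score of at least 8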;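 note: Pro5 are CHO cells carrying HIG-tagged alpha-DG that lacks glycosylation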
Large screens that a line does not name were inactive.

CS(=O)(=O)NNC(=O)c1cc2cc3ccccc3nc2s1	none
CCc1nnc(NC(=O)CN2CCOCC2)s1	NR3A LBD binder 14
CCOC(=O)c1ccc(-c2c(-c3ccccc3OC)oc3ccccc23)cc1F	none
CC(=O)Nc1cccc(NC(=S)Nc2ccc(F)c(Cl)c2)c1	NR3A LBD binder 12
COC(=O)c1ccc(-n2c(C)nc(=O)c(-c3ccccc3)c2C)cc1	none
N/C(Cc1ccc([N+](=O)[O-])cc1)=N\OC(=O)c1cccc(Br)c1	none
O=C(/C=C/c1cccnc1)c1ccc(NC(=O)c2cccc(Br)c2)cc1	NR3A LBD binder 26
O=C(CSc1ccc(-c2ccc(Br)cc2)nn1)NC1CCCC1	none
CC(C)(C)OC(=O)N1CCC(NC(=O)c2[nH]cnc2C(=O)Nc2ccccc2)CC1	none
COc1ccc(/C=N/Nc2ccccc2C(=O)O)cc1Cn1cc([N+](=O)[O-])cn1	none
CN1CC2(C)OC(=O)C(Cl)=C2CC1c1ccccc1 (configuration not stated)	none
O=[N+]([O-])c1ccccc1N/N=C/c1c[nH]c2ccccc12	NR3A LBD binder 16
Cc1cccc(NC(=S)NC(NC(=O)OCc2ccccc2)C(Cl)(Cl)Cl)c1 (configuration not stated)	NR3A LBD binder 27
Oc1cccnc1CN1CCCCC1	none
CCc1ccc(C(=O)N/N=C(\C)c2ccncc2)s1	none
COc1ccc(S(=O)(=O)n2nc(-c3ccc(Cl)cc3)cc2N)cc1OC	NR3A LBD binder 14
Cc1sc(NC(=O)CN2CCCC2)nc1-c1ccc2c(c1)CCN2C(=O)c1cccc(F)c1	aDG glyco act 2.7
CCC1CCCN1Cn1cnc2c([nH]c3ccccc32)c1=O (configuration not stated)	none
N/C(=N\OC(=O)c1cccc(Br)c1)c1ccc(Br)cc1	NR3A LBD binder 23.1
COc1cccc(-c2nn(C)c3sc(C(=O)NCCCN(C)Cc4ccccc4)cc23)c1	none
Cc1ccc2[nH]c(O)c(N=NC(=O)CCc3ccccc3)c2c1Br	NR3A LBD binder 17
COc1ccc(/C=C/C(=O)NC(=S)Nc2cc([N+](=O)[O-])ccc2O)cc1OC	NR3A LBD binder 19.1
O=[N+]([O-])c1cc(C(F)(F)F)cc([N+](=O)[O-])c1NCCNC(=S)Nc1ccc(Cl)c(Cl)c1	NR3A LBD binder 25.7
CC(C)(C)c1ccc(/C=C2\Oc3cc(O)ccc3C2=O)cc1	NR3A LBD binder 17
CCN(CC)S(=O)(=O)c1ccc(N/N=C/c2cc(OC)ccc2O)nc1	NR3A LBD binder 24
COc1ccc(CCC(=O)Nc2ccc(S(=O)(=O)N3CCOCC3)cc2)cc1	NR3A LBD binder 19.6
Cc1nnc(NC(=O)C2c3ccccc3Oc3ccccc32)s1	none
O=C1CCCN2N=C(SCC(=O)Nc3ccccc3C(F)(F)F)SC2=N1	none
O=C(NCC1CC1)c1ccc(Nc2nc3ccc(Br)cc3[nH]2)cc1	NR3A LBD binder 28
Cc1ccc(-c2nnn3c2nc(NC(C)C)c2ccccc23)cc1	NR3A LBD binder 22.9
O=C(NCc1ccco1)c1cccc(Nc2nc3ccc(Br)cc3[nH]2)c1	NR3A LBD binder 13
O=C1N=c2ccccc2=C1c1sc(NS(=O)(=O)Cc2ccccc2)nc1O	none
Cc1cc(C)c(S(=O)(=O)c2ccccc2)c(=O)[nH]1	none
CCOc1ccc(-c2cc(N)n(S(=O)(=O)c3ccc(OC)c(OC)c3)n2)cc1	none
CCc1c(C(=O)OCc2ccccc2)[nH]c(C)c1C	none
CCn1c2ccccc2c2cc(NC(=O)c3cccc([N+](=O)[O-])c3)ccc21	NR3A LBD binder 17
COc1cccc(C(=O)Nc2ccc(NC(=O)C(C)(C)C)cn2)c1	NR3A LBD binder 17
O=C(CSc1nc2ccccc2o1)NC(=O)NCc1ccco1	none
Cn1nc(C(F)(F)F)c(C#N)c1N1CCN(c2cccc(C(F)(F)F)c2)CC1	none
COc1ccccc1NS(=O)(=O)c1ccc(N/N=C/c2ccccc2OCC(=O)O)c([N+](=O)[O-])c1	none
N/C(=N\OC(=O)c1ccc2ccccc2c1)c1cccc([N+](=O)[O-])c1	NR3A LBD binder 35.0
CCN(Cc1ccncc1)Cc1ccc(OC)c(OC)c1	none
N#C/C(=C/c1ccc(O)c(O)c1)c1nc2ccccc2[nH]1	NR3A LBD binder 19
CC(Oc1ccc2c3c(c(=O)oc2c1)CCCC3)C(=O)NC1CC(C)(C)NC(C)(C)C1 (configuration not stated)	none
COc1ccc(N2CCN(CCNS(=O)(=O)c3ccc(F)cc3)CC2)cc1	none (no result: FAS-TE inh, NR3A LBD binder, aDG glyco act)
O=C(COc1ccc2c3c(c(=O)oc2c1)CCC3)N1CCCC1	none
Cc1ccc(Nc2nc3ccccc3o2)cc1F	NR3A LBD binder 12.1
CC(C)c1ccc(Nc2nnc(SCC(=O)Nc3ncc(S(=O)(=O)c4ccc([N+](=O)[O-])cc4)s3)s2)cc1	NR3A LBD binder 13
CCC(C)[C@H](NC(=O)C1(c2ccccc2)CCN(C(=O)OC(C)(C)C)CC1)C(=O)N[C@@H](C(=O)O)c1ccccc1 (some centres not stated)	none
O=C(N/N=C/c1ccccc1)c1ccc(NC(=O)c2ccc(F)cc2)cc1	NR3A LBD binder 33
COc1ccc([C@H]2CC(=O)C[C@@H](CCn3ccnn3)O2)cc1	none (no result: NR3A LBD binder)
COc1ccc(NC(=O)c2cc(-c3ccccc3Cl)on2)cc1	NR3A LBD binder 37
Cc1cccc(NC(=O)c2cccnc2)c1	none
O=C(Nc1cccc(S(=O)(=O)NC2=NCCC2)c1)c1ccc(F)cc1	none
CC1Sc2ccc(S(=O)(=O)NCCc3ccccc3)cc2NC1=O (configuration not stated)	none
Cc1ccc(F)cc1NC(=O)c1ccc(NS(=O)(=O)c2ccc(Br)s2)cc1	NR3A LBD binder 16
Cc1cc(NC(=O)CCCn2nc(C)c([N+](=O)[O-])c2C)no1	none
Cc1ccc(-c2cc(C(=O)N/N=C/c3c[nH]c4ccccc34)n[nH]2)o1	NR3A LBD binder 28
COc1ccc2nc(NC(=O)c3sc4nc(C)cc(C)c4c3N)sc2c1	NR3A LBD binder 27.8
CC(C)CNS(=O)(=O)CC1NCc2ccccc21 (configuration not stated)	none (no result: FAS-TE inh, NR3A LBD binder, aDG glyco act)
CCOC(=O)Cc1csc(NC(=O)c2sc3nc4ccc(C)cc4cc3c2N)n1	none
COc1ccc2oc(C(=O)Nc3nc4ccc(S(C)(=O)=O)cc4s3)c(C)c2c1	NR3A LBD binder 19
